# Bioassay records (PubChem)
# Shown are actives, neighbours in structure and some others; about 9.3% of the full set was active somewhere.
# HCV inh – blocks hepatitis C virus; Huh7.5.1 HCVcc-Cre infection, luciferase reporter, 44 h; Potency, µM (top dose mostly 41.8 µM), without a hit: top-dose activity change, negative = inhibition, most hits filed as inhibitors; 3.4% of 340,000 active; AID 651820; also: potency is read from the fitted curve at half-maximal effect
#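 Whole-lifecycle infectious HCVcc-Cre system; cells 1,000/well, compound then virus (~0.5 moi) added 4 h after plating, 44 h culture. Luciferase read 15 sec following 15 min substrate incubation, room temp.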
# FMDV antiviral – antivirals against foot and mouth disease virus | 1.2% of 410,000 active | AID 1159524 | FMDV antiviral cell-based qHTS | Potency, µM (titrated, usually from 57.9 µM), for inactives: at the highest dose activity change, negative = inhibition, usual class: inhibitors; calls by dose curve; tested in HEK293T cells; also: read-out not given here; potency is read from the fitted curve at half-maximal effect; nearly all actives have a fitted effect of over 45% in size
# Vaccinia Venus – vaccinia inhibition (Venus reporter); Vaccinia virus Venus reporter expression, fluorescence; Potency, µM (top dose mostly 36.5 µM), for the others: at the top dose activity change, negative = inhibition, hits mostly inhibitors; 0.46% of 330,000 active; AID 720580; calls by dose curve; tested in A549 cells; also: potency is read from the fitted curve at half-maximal effect; nearly all actives have a fitted effect of over 30% in size
# VACV mCherry inh – vaccinia inhibition (mCherry reporter); Vaccinia virus mCherry reporter infection, fluorescence; Potency, µM (doses to about 36.5 µM), without a hit: top-dose activity change, negative = inhibition, actives largely listed as inhibitors; 0.63% of 310,000 active; AID 720579; calls by dose curve; tested in A549 cells; also: potency is read from the fitted curve at half-maximal effect; nearly all actives have a fitted effect of over 35% in size
# HCMV antiviral – inhibitors of human cytomegalovirus; HFF cells, HCMV-luciferase reporter, 72 h; active compounds read low; activity change, negative = inhibition, % at 57.5 µM; 4.5% of 410,000 active; AID 1259415; in the data active = activity change below about -60%; inconclusive = no clear call, values can overlap the other calls; inactive = above about -39%
#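 Luciferase read-out from HCMV-luciferase-infected HFFs (MOI 1 PFU/cell) 72 h post infection at 37C; compounds added after 16 h cell attachment; activity normalized between buffer-only basal and Salinomycin (10uM) inhibitor controls.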
# Sm TGR block – inhibitors of Schistosoma mansoni thioredoxin glutathione reductase; Q962Y6; purified TGR, DTNB reduction, TNB absorbance 405 nm; Potency, µM (doses to about 114 µM), for inactives: at the highest dose activity change, negative = inhibition, actives largely listed as inhibitors; 3% of 360,000 active; also: potency is read from the fitted curve at half-maximal effect; nearly all actives have a fitted effect of over 60% in size
#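 TGR 20 nM + NADPH 100 uM (dispensed conc.), cpd preinc 15 min RT; start with NADPH (500 uM addition) then DTNB (15 mM addition). Kinetic TNB absorbance, 405 nm filter. Four-parameter Hill fit across titration.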
# Numbers without * were called inactive; i = inactive; ? = inconclusive; . = no result shown; ! = not active in a repeat; [ ] = remark or other dose. Unless noted, calls follow the shape of the dose curve; as a rule, active = well fitted curve in the direction sought with a large enough effect; inconclusive = small, poorly fitted or top-dose-only effect, or another doubt; inactive = no such curve, though single readings can be large; an effect the other way counts as inactive or inconclusive. % is scaled to controls: 0 for no effect and ±100 for the full control effect.
SMILES,HCV inh,FMDV antiviral,Vaccinia Venus,VACV mCherry inh,HCMV antiviral,Sm TGR block
COc1ccc(-c2oc3ccccc3c2C(=O)OCc2ccc([N+](=O)[O-])cc2)cc1,5%,-24%,-29%,-1%,-62*,0%
COc1ccc(C(=O)CN2CCN(c3cc(C)nc4ccccc34)CC2)cc1,10µM*,?,.,.,-61*,20µM*
S=C1SCN(CC2CC2)CN1CC1CC1,?,-22%,-1%,i,-77*,11%
COc1ccc(NC(=O)c2ccc3c(=O)n4c(nc3c2)CCCCC4)cc1,?,-8%,-13%,-11%,-30,0%
COc1ccc(CCN(Cc2cc3cc(C)ccc3[nH]c2=O)C(C)=O)cc1OC,-3%,1%,.,.,-25,-11%
Cc1cccc(N2CCN(CC(=O)NCc3ccccc3)CC2)c1C,-18%,-18%,.,.,42,6%
CC(C)c1cc(C(=O)Nc2cc(Cl)ccc2O)no1,10µM*,44%,-12%,i,66,2%
CSc1ccc(Cl)c(C(=O)N2CCN(CC(=O)N3CCCC3)CC2)c1,12%,-11%,-7%,i,-22,.
CC(=O)c1ccc(NC(=O)CN2CCN(c3ccccc3)CC2)cc1,-1%,5%,.,.,11,-14%
Cc1ccc(NC(=O)CCn2cccc2)cc1Cl,-1%,-9%,-20%,.,-15,35µM*
CCNC(=S)NNC(=O)c1cc(-c2ccc(OCC)cc2)nc2ccccc12,-14%,13µM*,.,.,150,9%
O=C(CCNS(=O)(=O)c1cccs1)N1CCN(c2cccc(C(F)(F)F)c2)CC1,-2%,?,-15%,-29%,-13,2%
O=C1CC(c2ccco2)CC(O)=C1C=Nc1cc(Cl)cc(Cl)c1 (stereo unspecified),5%,?,-27%,.,23,18µM*
CC(=O)c1ccccc1OCC(O)CN1CCN(c2ccccn2)CC1 (stereo unspecified),4%,-16%,-9%,-2%,-35,-11%
COc1ccc(CNC(=O)CC2C[C@H](C(=O)N3CCOCC3)[C@@]3(CCC4CCCC4)c4[nH]c5ccccc5c4CCN3C2=O)cc1OC (stereo partly specified),7.9µM*,9%,-13%,-10%,-31,.
CCOC(=O)[C@]12Cc3cc4c(cc3[C@H]1N(Cc1ccccc1)C(=O)c1ccccc12)OCO4,?,-29%,?,11µM*!,-18,.
CNC(=O)CN(c1cc([N+](=O)[O-])ccc1OC)S(C)(=O)=O,-13%,-14%,-10%,-5%,-23,-5%
CCn1cc(C(=O)NCCN(CC(C)C)CC(C)C)c(=O)c2cc(S(=O)(=O)N3CCOCC3)ccc21,-17%,-15%,-31%,-29%,11,-2%
Cc1cc(Cl)ccc1NC(=O)CCC(=O)N/N=C/c1cccnc1,7%,6%,2%,-15%,-68*,?
COC(=O)c1c(NS(=O)(=O)c2cccs2)sc2c1CCCC2,4%,18%,.,.,23,-17%
COc1ccc(-c2nc(CSCC(=O)N3CCN(c4cccc(C)c4C)CC3)c(C)o2)cc1OC,.,25µM*,11µM*,11µM*,-93*,-4%
CC(C)c1ccc(NC(=O)c2ccc3oc(=O)c(S(=O)(=O)c4ccc(F)cc4)cc3c2)cc1,.,?,-7%,-6%,71,0%
O=C(NC1CCCCC1)N1CCNCC1,20%,-15%,2%,-8%,40,-13%
Cn1c(SCc2ccc(F)cc2)nc2ccc(C(=O)NCc3ccc(F)cc3)cc21,.,?,-22%,-16%,-69*,6%
O=C(Nc1nnc([C@@H]2C[C@H](O)[C@@H](CO)O2)s1)c1cccc(OC(F)(F)F)c1,.,9%,-12%,34%,-84*,.
SMILES,HCV inh,FMDV antiviral,Vaccinia Venus,VACV mCherry inh,HCMV antiviral,Sm TGR block
CN1c2ccccc2C(O)=C(C(=O)Nc2ccccc2)S1(=O)=O,7%,-13%,-4%,1%,9,67%
COC(=O)c1c(N)n(-c2ccc(NC(C)=O)cc2)c2nc3ccccc3nc12,?,-29%,-13%,.,-66*,3%
CCCCN(CCCC)S(=O)(=O)c1ccc(OC)c2ncccc12,0%,-8%,?,?,-37,2%
CC1(C)CC2CC(C)(CN2S(=O)(=O)c2cccc(C(=O)OCC(=O)NC(N)=O)c2)C1 (stereo unspecified),2%,4%,1%,-16%,-26,16µM*
CC[C@H](C)/C=C(C)/C=C/C1=CC2=C(Cl)C(=O)[C@@](C)(OC(C)=O)C(=O)C2=CO1,0%,-23%,?,-26%,.,.
c1ccc(C(c2ccccc2)c2ccncc2)cc1,?,-22%,-19%,-7%,24,.
C1=NCCCN2CCCCC12 (stereo unspecified),.,0%,-5%,-13%,-8,.
Cc1ccc(NC(=O)Cn2nc(-c3ccco3)ccc2=O)cc1Cl,-20%,16%,.,.,42,6.3µM*
O=C(NNc1c(Cl)cccc1Cl)c1c(F)cccc1Cl,6%,-22%,-7%,-3%,-7,14%
NS(=O)(=O)c1ccc(CNC(=S)Nc2ccc(Cl)c(Cl)c2)cc1,-4%,-7%,-13%,i,-74*,-28%
CCOC(=O)[C@H]1[C@H]2COc3ccc(Cl)cc3[C@@H]2N2C(=O)[C@H](C)NC(=O)[C@@]12C,?,2%,-10%,-3%,.,.
Cc1ccc(/C=C/C(=O)NC2CCCCCCC2)o1,-19%,39%,-27%,-9%,-36,2.5µM*
CCn1c(=N)c(C(=O)NCc2cccnc2)cc2c(=O)n3cc(C)ccc3nc21,.,-14%,1%,0%,?,4%
CC(=O)CSc1ncnc2sc3c(c12)CCCC3,10µM*,-11%,-17%,-15%,6,-13%[57.1 µM]
CCOC(=O)c1c(C)n(CCOc2ccccc2)c2ccc(O)cc12,11%,-18%,-5%,1%,-29,8%
CN(C)C(=O)CCc1ccc2c3c([nH]c2c1)[C@]1(C)[C@@H](C(=O)N2CCCCC2)C[C@H](CC(=O)NCc2cccc(C(F)(F)F)c2)C(=O)N1CC3,?,-22%,-25%,-29%,11,.
CCOC(=O)c1cccc(NC(=O)C(C)n2c(C)c3cnn(-c4ccccc4)c(=O)c3c2C)c1 (stereo unspecified),.,0%,-9%,-13%,-29,-13%
O=C(Cc1ccccc1)N1CCN(c2ccc([N+](=O)[O-])cc2)CC1,-16%,?,.,.,-64*,0%
COc1ccc2[nH]c(=O)c(CN(Cc3cccs3)S(=O)(=O)c3cccc4nsnc34)cc2c1,10µM*!,-18%,.,.,?,-7%
COc1ccc(NC(=O)CCN2C(=O)C3C4C=CC(C4)C3C2=O)cc1 (stereo unspecified),0%,4%,-3%,9%,6,.
